According to PubChem BioAssay (Tox21):
Results filed as inconclusive are left out. The source made the active and inactive calls. Unless noted, calls follow the shape of the dose curve; as a rule, active = well fitted curve in the direction sought with a large enough effect in the repeat runs; inconclusive = weak or mixed curves; inactive = no such curve, though single readings can be large; an effect the other way counts as inactive or inconclusive.

Experiments:
[1] = qHTS assay for small molecule agonists of the p53 signaling pathway (AID 651631; calls by dose curve; also: nearly all actives have a fitted effect of over 15% in size)
How it was run: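 HCT-116 cells carrying a stable p53 response element–beta-lactamase reporter were plated, rested 5 h at 37 °C, then exposed to compound in DMSO for 16 h at 37 °C; reporter activity was read as FRET substrate fluorescence after 2 h at room temperature.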

[2] = qHTS assay for small molecule agonists of the p53 signaling pathway - cell viability (AID 651633; calls by dose curve; also: series mostly up to about 83 µM; nearly all actives have a fitted effect of over 30% in size)
How it was run: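 Viability counter-read: CellTiter-Glo luminescence (30 min, room temperature) in the same p53RE-bla plates. These plates had been exposed to compounds for 16 h at 37 C.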

[3] = qHTS assay for small molecules that induce genotoxicity in human embryonic kidney cells expressing luciferase-tagged ATAD5 - cell viability (AID 651634; calls by dose curve; also: nearly all actives have a fitted effect of over 25% in size)
How it was run: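 Here HEK293T cells with the ATAD5 luciferase reporter are incubated with test compounds for 15.5 hr, and cytotoxicity is then gauged by measuring protease activity in live cells using fluorescence.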

[4] = qHTS assay for small molecule disruptors of the mitochondrial membrane potential - cell viability (AID 720634; calls by dose curve;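 also: human HepG2 liver cancer cells; series mostly up to about 83 µM; nearly all actives have a fitted effect of over 20% in size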)
How it was run: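 Viability of HepG2 cells is scored from ATP content by luminescence; cells are exposed to compound for 1 hr at 37 C and 5% CO2, then dosed with m-MPI dye before the CellTiter-Glo reagent.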

[5] = qHTS assay to test for compound auto fluorescence at 590 nm (red) in HepG2 cells (AID 720674)
How it was run: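 1 hr compound incubation on HepG2 cells, 37 C, 5% CO2; plate read ex 540 nm / em 590 nm; intensities reported as Rose Bengal sodium equivalents.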

[6] = qHTS assay to test for compound auto fluorescence at 535 nm (green) in HepG2 cells (AID 720675)
[7] = qHTS assay to test for compound auto fluorescence at 460 nm (blue) in HEK293 cells (AID 720678)
How it was run: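 HEK293 cells (2,000 per well, medium with 10% dialyzed FBS) attached for 4-5 hr at 37C, then received compound and stood overnight at 37C, 5% CO2. Blue fluorescence was read at Ex/Em 405/460 nm and expressed relative to triamterene.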

[8] = qHTS assay to test for compound auto fluorescence at 535 nm (green) in HEK293 cells (AID 720680)
[9] = qHTS assay to test for compound auto fluorescence at 460 nm (blue) in HEK293 cell free culture (AID 720681)
How it was run: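 Blue fluorescence (Ex 405/Em 460 nm, triamterene-equivalent) was read immediately after pin transfer of compound or DMSO into medium (DMEM, 10% FBS) without cells.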

[10] = qHTS assay to test for compound auto fluorescence at 535 nm (green) in HEK293 cell free culture (AID 720682)
How it was run: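 Read-out: 485/535 nm fluorescence intensity, calibrated against fluorescein. Medium only (DMEM + 10% FBS, no cells); test compound or DMSO vehicle added by pintool before plate reading.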

[11] = qHTS assay to test for compound auto fluorescence at 590 nm (red) in HepG2 cell free culture (AID 720684)
How it was run: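 Cell-free; medium MEM + 10% FBS; compound or DMSO added by pintool; read Ex 540/Em 590 nm; Rose Bengal sodium as red reference fluorophore.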

[12] = qHTS assay to test for compound auto fluorescence at 460 nm (blue) in HepG2 cell free culture (AID 720685)
How it was run: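 Cell-free plates of MEM plus 10% FBS received 23 nL compound or DMSO vehicle; blue-channel (405/460 nm) intensity scored against triamterene as reference fluorophore.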

[13] = qHTS assay to test for compound auto fluorescence at 535 nm (green) in HepG2 cell free culture (AID 720686)
[14] = qHTS assay to test for compound auto fluorescence at 460 nm (blue) in HepG2 cells (AID 720687)
How it was run: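 Blue-channel autofluorescence (Ex/Em 405/460 nm, triamterene-equivalent) was measured after 1 hr compound exposure at 37 C, 5% CO2. Cells were HepG2, plated overnight at 37 C in MEM plus 10% FBS.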

[15] = target: Glucocorticoid receptor (Homo sapiens) (UniProt P04150); assay: qHTS assay to identify small molecule agonists of the glucocorticoid receptor (GR) signaling pathway (AID 720691; active = well fitted activation curve with a large enough effect in the signal ratio in the repeat runs, not every such curve was filed as active; the % refers to the signal ratio)
How it was run: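 Compounds in DMSO, alongside positive controls, were added to GR-bla HeLa reporter cells and incubated 18 h at 37 C; GRE-driven beta-lactamase was detected by fluorescence after 2 h with FRET substrate at room temperature.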

[16] = target: Glucocorticoid receptor (Homo sapiens) (UniProt P04150); assay: qHTS assay to identify small molecule antagonists of the glucocorticoid receptor (GR) signaling pathway (AID 720692; active = well fitted inhibition curve with a large enough effect in the signal ratio in the repeat runs, not every such curve was filed as active; the % refers to the signal ratio)
How it was run: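 In a 1536-well cell format, compounds were added 4 h after seeding GR-bla HeLa cells, together with dexamethasone at 5 nM final; reporter activity was measured by FRET-substrate fluorescence following 18 h at 37 C.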

[17] = qHTS assay for small molecule disruptors of the mitochondrial membrane potential (AID 720635)
How it was run: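 Mitochondrial membrane potential tracked with Mito-MPS dye, red aggregates (ex 540/em 590 nm) against green monomers (ex 490/em 535 nm). Compound treatment 1 hr at 37C, dye 30 min in HepG2.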

[18] = qHTS assay to test for compound auto fluorescence at 590 nm (red) in HEK293 cell free culture (AID 720683)
How it was run: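 Red-channel autofluorescence of compounds in culture medium (DMEM, 10% FBS), no cells, measured at 540/590 nm. Rose Bengal sodium is the reference fluorophore for equivalence.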

[19] = qHTS assay to test for compound auto fluorescence at 590 nm (red) in HEK293 cells (AID 720679)
How it was run: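 HEK293 cells (2,000/well, medium with 10% dialyzed FBS) attached for 4-5 hr at 37C, received 23 nL compound and were incubated overnight at 37C, 5% CO2. Red fluorescence was then read at 540/590nm Ex/Em, referenced to Rose Bengal sodium.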

[20] = qHTS assay for small molecules that induce genotoxicity in human embryonic kidney cells expressing luciferase-tagged ATAD5 (AID 651632); also: nearly all actives have a fitted effect of over 15% in size
How it was run: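 DMSO vehicle served as the control. HEK293T reporter cells, 16 hr at 37C, then 30 min Amplite at room temperature; ATAD5 induction is measured as luciferase activity.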

Measured: Potency

Glucocorticoid receptor (Homo sapiens), sequence (P04150 whole entry, looked up): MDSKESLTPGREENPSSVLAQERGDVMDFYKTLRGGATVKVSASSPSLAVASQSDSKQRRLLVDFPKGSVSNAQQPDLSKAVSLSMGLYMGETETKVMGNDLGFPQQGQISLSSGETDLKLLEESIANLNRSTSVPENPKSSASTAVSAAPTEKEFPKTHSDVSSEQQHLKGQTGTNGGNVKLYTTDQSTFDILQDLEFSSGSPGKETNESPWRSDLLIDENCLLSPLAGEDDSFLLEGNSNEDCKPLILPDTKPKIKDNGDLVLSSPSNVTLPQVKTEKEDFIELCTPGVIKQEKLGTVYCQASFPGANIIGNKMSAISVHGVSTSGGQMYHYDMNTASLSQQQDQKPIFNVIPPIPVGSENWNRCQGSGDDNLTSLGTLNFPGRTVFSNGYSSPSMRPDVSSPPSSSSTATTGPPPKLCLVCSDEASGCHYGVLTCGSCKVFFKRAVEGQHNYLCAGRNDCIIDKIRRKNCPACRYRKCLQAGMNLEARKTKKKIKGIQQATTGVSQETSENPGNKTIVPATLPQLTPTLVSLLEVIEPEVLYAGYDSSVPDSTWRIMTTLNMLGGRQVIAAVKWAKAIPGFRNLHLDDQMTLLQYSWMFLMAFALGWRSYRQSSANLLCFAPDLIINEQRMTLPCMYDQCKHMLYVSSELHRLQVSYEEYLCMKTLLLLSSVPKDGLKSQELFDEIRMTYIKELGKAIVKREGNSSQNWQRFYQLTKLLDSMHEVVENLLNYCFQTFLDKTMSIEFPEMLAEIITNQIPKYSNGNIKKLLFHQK

COC(=O)Cc1cccc2ccccc12
not listed: [17] | [18] | [19] | [20]
inactive: all other assays above

Nc1cccc2c(=O)[nH][nH]c(=O)c12
not listed: [19] | [20]
inactive: all other assays above

C=C[Si](OCC)(OCC)OCC
not listed: [17] | [20]
inactive: all other assays above

CC(=O)Nc1ccccc1O
not listed: [15] | [16] | [17] | [18] | [20]
inactive: all other assays above

O=C1c2ccccc2C(=O)C1c1ccc2ccccc2n1
not listed: [4] | [17] | [18] | [20]
inactive: all other assays above

O=C(Nc1ccc2c(c1)Cc1ccccc1-2)C(F)(F)F
not listed: [2] | [4] | [12] | [17]
inactive: all other assays above

CCCCCCCCCCCCCCCCC(=O)O
not listed: [4] | [17] | [20]
inactive: all other assays above

CCCC(=O)OCCC(C)C
not listed: [12] | [18] | [19] | [20]
inactive: all other assays above

Cc1ccc2ccccc2c1[N+](=O)[O-]
not listed: [3] | [16] | [17] | [20]
inactive: all other assays above

CC(C)CCCCCCCOC(=O)c1ccc(C(=O)OCCCCCCCC(C)C)c(C(=O)OCCCCCCCC(C)C)c1
not listed: [20]
inactive: all other assays above

CCCCCCCCCCCCSC#N
not listed: [2] | [11] | [16] | [17] | [20]
inactive: all other assays above

O=c1[nH][nH]c2ccccc12
not listed: [16] | [20]
inactive: all other assays above

CCOC(=O)CC(O)(CC(=O)OCC)C(=O)OCC
not listed: [4] | [17] | [20]
inactive: all other assays above

Oc1ccc(CCNCCCCCCNCCc2ccccc2)cc1O
not listed: [2] | [4] | [12] | [15] | [16] | [17]
inactive: all other assays above

CCc1ccc(C(=O)C(C)CN2CCCCC2)cc1 (centres undefined)
not listed: [20]
inactive: all other assays above

O=C(O)c1cccc(C(=O)O)c1C(=O)O
not listed: [2] | [17] | [20]
inactive: all other assays above

C=CCCC
not listed: [12] | [17] | [20]
inactive: all other assays above

Nc1ccc(-c2ccc(F)cc2)cc1
not listed: [15] | [16] | [17] | [20]
inactive: all other assays above

CCCC1CCCC(=O)O1 (centres undefined)
not listed: [11] | [20]
inactive: all other assays above

COc1cc(CNC(=O)CCCC/C=C/C(C)C)ccc1O
not listed: [12] | [17] | [18] | [20]
inactive: all other assays above

CC(=O)S[C@H](C(=O)N[C@H]1Cc2ccccc2[C@H]2CCC[C@@H](C(=O)O)N2C1=O)C(C)C
not listed: [19] | [20]
inactive: all other assays above

C=CC(O)CCCCC (centres undefined)
not listed: [4] | [15] | [16] | [17] | [20]
inactive: all other assays above

CCC(C)CCCC(C)(C)O (centres undefined)
not listed: [4] | [17] | [20]
inactive: all other assays above

CC(O)C(C)O (centres undefined)
not listed: [17] | [20]
inactive: all other assays above

CCOc1ccc(NC(C)=O)cc1N
not listed: [11] | [15] | [16] | [17] | [20]
inactive: all other assays above

C[C@]12CCC(=O)C=C1[C@@H]1C[C@@H]1[C@H]1[C@@H]3[C@@H]4C[C@@H]4[C@@]4(CCC(=O)O4)[C@@]3(C)CC[C@@H]12
not listed: [2] | [4] | [15] | [16] | [17]
inactive: all other assays above

CCCOC(C)=O
not listed: [2] | [4] | [11] | [17] | [18]
inactive: all other assays above

COC(=O)/C=C/C(C)=C\C=C\C(C)=C\C=C\C=C(C)\C=C\C=C(C)\C=C\C(=O)O
not listed: [16] | [17] | [20]
inactive: all other assays above

C[C@H](CN1CCCC1)C(=O)c1ccc(C(F)(F)F)cc1
not listed: [2] | [4] | [17] | [19] | [20]
inactive: all other assays above

CC(=O)c1ccc(Cl)c(Cl)c1Cl
not listed: [1] | [16] | [17]
inactive: all other assays above

C1=COCCC1
not listed: [1] | [17]
inactive: all other assays above
